Measured values as given in PubChem BioAssay (NCI).
The panel holds about 79,000 compounds, 15% with a hit somewhere; the sample as a whole holds those more often. Activity calls are given as the source filed them. No stated cut-off is given here; in the data, active means growth inhibition above about 70%; inactive means the rest.

Tests used:
[1] = NCI Yeast Anticancer Drug Screen. Data for the rad50 strain (AID 155);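 further: 0% = growth of vehicle-only cultures of the same strain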; details: S. cerevisiae rad50 strain growth inhibition; at 50.0 µM; active compounds read high
How it was run: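 Compounds were tested on a yeast strain with an engineered DNA damage repair alteration; the reported value is growth inhibition normalised to vehicle treatment.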

[2] = NCI Yeast Anticancer Drug Screen. Data for the mec2-1 strain (AID 157); details: S. cerevisiae mec2-1 strain, at 50.0 µM, active compounds read high
How it was run: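 Using mec2-1 yeast: add compound, measure growth, express inhibition versus vehicle-treated cultures.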

[3] = NCI Yeast Anticancer Drug Screen. Data for the sgs1 mgt1 strain (AID 161);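 further: 0% = growth of cultures given vehicle only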; details: S. cerevisiae sgs1 mgt1 strain, at 50.0 µM, active compounds read high
How it was run: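 This yeast growth screen uses a strain with defined DNA-repair lesions; compound-treated growth is compared with vehicle-treated growth.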

[4] = NCI Yeast Anticancer Drug Screen. Data for the cln2 rad14 strain (AID 165);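 further: 0% = growth equal to vehicle treated cultures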; details: S. cerevisiae cln2 rad14 strain, at 50.0 µM, active compounds read high
How it was run: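 Yeast strain cln2 rad14, bearing defects in cell cycle control and DNA repair, serves as the test system; values reflect growth inhibition compared with vehicle.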

[5] = NCI Yeast Anticancer Drug Screen. Data for the bub3 strain (AID 167); details: S. cerevisiae bub3 mutant strain, at 50.0 µM, active compounds read high
How it was run: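 Growth of a checkpoint-deficient yeast mutant is measured after compound exposure. Values represent inhibition relative to vehicle.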

[6] = NCI Yeast Anticancer Drug Screen. Data for the mlh1 rad18 strain (AID 175); details: S. cerevisiae mlh1 rad18 strain growth inhibition; at 50.0 µM; active compounds read high
How it was run: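 Steps: expose repair-defective yeast to compound; measure growth; express inhibition against vehicle-treated controls.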

Measured: growth inhibition

Cc1ccc(C(O)(c2ccc(C)cc2)C2CCCCC2=C(c2ccccc2)c2ccccc2)cc1 (stereo unspecified)
inactive: [1] 10.8% | [2] 3.45% | [3] -14.2% | [4] -7.35% | [5] -0.25% | [6] 15.2%

O=C(O)Cc1ccccc1-c1ccccc1
inactive: [1] -22.2% | [2] -8.15% | [3] -19.2% | [4] 22.4% | [5] -6.2% | [6] -43.2%

O=C(OC1COC(n2c(=O)oc3ccc(Cl)cc32)C(OC(=O)c2ccccc2)C1OC(=O)c1ccccc1)c1ccccc1 (stereo unspecified)
inactive: [1] 8% | [2] 2.5% | [3] 6.8% | [4] -13.2% | [5] -1.1% | [6] 10.7%

CC(=O)Nc1ccc(OC(C)=O)cc1
inactive: [1] 14.4% | [2] -0.85% | [3] 3.55% | [4] 20.5% | [5] 2.7% | [6] 24.4%

Cc1c(C)c(CC(=O)N2CC2)c(C)c(C)c1CC(=O)N1CC1
inactive: [1] -23.4% | [2] 9.75% | [3] -3.9% | [4] -26.1% | [5] 2.65% | [6] -36.2%

Nc1ccc(S(=O)(=O)N/N=C/c2ccco2)cc1
inactive: [1] 27.1% | [2] -25.1% | [3] 2.8% | [4] 1.6% | [5] -50.5% | [6] -15.1%

Cn1c(=O)c2[nH]c(N(CCO)N=O)nc2n(C)c1=O
inactive: [1] -9.25% | [2] -8.2% | [3] -4.25% | [4] -7.35% | [5] 13.3% | [6] -26.4%

O=C1c2cccc([N+](=O)[O-])c2C(=O)N1c1ncn[nH]1
inactive: [1] -5.9% | [2] -2.15% | [3] -21.9% | [4] -6.8% | [5] -43.4% | [6] 0.15%

N#Cc1c(N)nc(Nc2cccc3ccccc23)c(C#N)c1C#N
inactive: [1] 37.7% | [2] 29.7% | [3] 29.1% | [4] 39.9% | [5] 29.4% | [6] 36.8%

O=C(C[n+]1ccccc1Cc1ccccc1)c1ccccc1
inactive: [1] -6.6% | [2] -4.2% | [3] -14% | [4] -11.6% | [5] -11.4% | [6] -17.9%

CCOC(=O)c1ccc(NCc2cccc([N+](=O)[O-])c2)cc1
active: [5] 73.8%
inactive: [1] 10.2% | [2] -18.5% | [3] 10.4% | [4] 0.45% | [6] 31.6%

COc1ccc(-c2c(O)c3cccc(-c4ccccc4)c3oc2=O)cc1
inactive: [1] 2.7% | [2] 6.7% | [3] -2.9% | [4] 2.95% | [5] 15% | [6] 7.5%

N#Cc1ccc(/C=C/C(=O)c2ccccc2)cc1
inactive: [1] 13.4% | [2] -20.1% | [3] 5.8% | [4] 6.8% | [5] 13.9% | [6] 9.05%

C=C(C)COc1ccc(Nc2ccccc2)cc1
inactive: [1] 5.7% | [2] 18.4% | [3] 22% | [4] 6.65% | [5] 2.35% | [6] 34%

CCOC(=O)C(=CN1CCCc2ccccc21)C(=O)OCC
inactive: [1] 5.05% | [2] -17.1% | [3] 13.6% | [4] -35% | [5] 5.4% | [6] -6.15%

CCCCCCC/C=N/Nc1ccc([N+](=O)[O-])cc1[N+](=O)[O-]
inactive: [1] -3.3% | [2] -16.1% | [3] -5.55% | [4] -23.9% | [5] 1.4% | [6] 12.9%

NC(Cc1ccsc1)C(=O)O (stereo unspecified)
inactive: [1] 0.15% | [2] 10.7% | [3] -22.7% | [4] -45.2% | [5] 20.5% | [6] -30.8%

[Cl][Sm]([Cl])[Cl]
inactive: [1] 17.9% | [2] -9.7% | [3] 8.65% | [4] 8.6% | [5] 27.6% | [6] 9.6%

Clc1cccc2[nH]ccc12
inactive: [1] -6.1% | [2] -3.1% | [3] -23.9% | [4] -10.2% | [5] -11.3% | [6] -3.9%

CCn1c(=O)c(C#N)c2n(CC)c3cc(C)c(C)cc3n2c1=O
inactive: [1] -13.5% | [2] -2.9% | [3] -11% | [4] -24.2% | [5] -31.3% | [6] -20.4%

COC1(C)CNc2ccccc2C(=O)N1 (stereo unspecified)
inactive: [1] 6.65% | [2] -7.4% | [3] 22.9% | [4] 19.1% | [5] 23.1% | [6] 6.55%
